# Compounds with a hit are over-represented: about 2.4% of the library has one in this group of screens.
# HTT-AS promoter = activates huntingtin-antisense promoter activity; HEK293 HTT-AS promoter firefly luciferase reporter, 24 h; response scale: percent change from vehicle, -100% = no light; Potency, µM (series often up to 57.5 µM), for inactives: at the top dose activity change, positive = activation, hits mostly activators; actives 0.24% (n = 48,000); also: nearly all actives have a fitted effect of over 55% in size
#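 Quantitative HTS used concentration series of up to 57.5 uM final on HEK293 luciferase reporter cells, 24 h at 37 degrees C. Readout was Dual-Glo firefly luminescence.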
# NTMT1 inh = inhibitors of human N-terminal methyltransferase NTMT1 | NTMT1 MTase-Glo SAH luminescence, purified enzyme | Potency, µM (highest dose often 114 µM), for the others: at the top dose activity change, negative = inhibition, usual class: inhibitors | actives 2.5% (n = 59,000);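 also: plate controls were DMSO vehicle for no effect and no enzyme for full effect; nearly all actives have a fitted effect of over 65% in size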
# Target sequence (Q9BV86 whole entry, looked up): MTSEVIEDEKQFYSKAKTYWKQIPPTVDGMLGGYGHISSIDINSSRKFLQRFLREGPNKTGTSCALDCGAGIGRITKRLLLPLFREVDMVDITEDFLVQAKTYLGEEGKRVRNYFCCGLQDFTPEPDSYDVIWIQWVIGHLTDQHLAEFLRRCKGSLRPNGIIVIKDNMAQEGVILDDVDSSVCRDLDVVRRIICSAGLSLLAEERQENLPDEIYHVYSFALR
# HTT prom inh = inhibits huntingtin promoter activity. HEK293 HTT promoter firefly luciferase reporter, 24 h. Potency, µM (top dose mostly 57.5 µM), for inactives: top-dose activity change, negative = inhibition, usual class: inhibitors. actives 0.93% (n = 48,000); also: nearly all actives have a fitted effect of over 50% in size
#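 Firefly luciferase signal from promoter-reporter HEK293 cells was scaled between vehicle (0%) and zero RLU (-100%). Compounds were tested at final concentrations of up to 57.5 uM over 24 h at 37 degrees C. PTC124 at 50 uM final served as control inhibitor.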
# * hit, by the source's call; ? = inconclusive; · = no result given; ! = not confirmed by another sample; [ ] = remark or other dose. Calls follow the shape of the dose curve; as a rule, active = well fitted curve in the direction sought with a large enough effect; inconclusive = small, poorly fitted or top-dose-only effect, or another doubt; inactive = no such curve, though single readings can be large; an effect the other way counts as inactive or inconclusive. Potency is read from the fitted curve at half-maximal effect.
SMILES,HTT-AS promoter,NTMT1 inh,HTT prom inh
COc1ccc2c(c1)c(=O)c(S(=O)(=O)c1ccc(C)cc1)cn2Cc1ccccc1C,-38%,11%,?
COc1ccc(NCc2ccc(O)c3ncccc23)nc1,·,-1%,·
COc1ccc(Cn2ncc3c4sc(C)cc4n(C)c3c2=O)cc1F,·,9%,·
Cc1cc(N(C)S(=O)(=O)c2ccc(NC(=O)Cc3ccc(Cl)c(Cl)c3)cc2)no1,·,0%[57.5 µM],·
CCOC(=O)c1c(NC(=O)c2ccccc2C)sc2c1CCCC2,-17%,89µM*,-16%
COc1ccc(OC)c(C(=O)Nc2nc(-c3ccccc3)cs2)c1,·,15%,·
CCOCc1cc(CN2CCN(c3ccccc3OC)CC2)c(O)c2ncccc12,-36%,0%,11µM*
Cc1cc(NS(=O)(=O)c2ccc(NC(=O)C(C)(C)c3ccc(Cl)c(Cl)c3)cc2)no1,·,5%,·
Cc1ccc(NC(=O)c2ccc(C)c(S(=O)(=O)N3CCCCCC3)c2)cc1,-19%,-2%,?
Cc1cnc(-c2ccccc2OC(C)C)nc1NCc1ccc(-n2ccnn2)cc1,·,0%[57.5 µM],·
CCOc1ccc2ncc3c(-c4cccc(OC)c4)nn(-c4ccccc4)c3c2c1,-28%,89µM*,-20%
CCCCCc1ccc(/C=C/[C@H](O)[C@@H](CO)NC)cc1,·,9%,·
O=C(Nc1ccc(Br)cc1)c1ccc(F)c(S(=O)(=O)N2CCc3ccccc32)c1,-45%,16%,14µM*
N#Cc1cnc(NS(=O)(=O)c2ccc(NC(=O)Cc3ccc(Cl)c(Cl)c3)cc2)s1,·,79µM*,·
O=C(/C=C/c1cn(CC(O)CN2CCCCCC2)c2ccccc12)c1ccccc1 (stereo not given),-15%,?,-6%
COc1ccc(OC)c(NC(=O)Cn2ccn(-c3ccc(F)cc3)c(=O)c2=O)c1,-9%,89µM*,-23%
Cc1ccc2scc(N3CCN(c4cccc(C(F)(F)F)c4)CC3)c(=O)c2c1,7%,-6%,2%
O=C1NC(=O)/C(=C/c2ccc3c(c2)OC(F)(F)O3)S1,·,-1%[57.5 µM],·
CCN(CC)CCCNC(=O)c1ccc2c(c1)sc1nc(-c3ccc(C)cc3)cn12,-16%,50µM*,-3%
O=C(CC1C(=O)Nc2ccccc21)OC[C@H]1O[C@@H](OCCc2ccc(O)cc2)[C@H](O)[C@@H](O)[C@@H]1O (stereo not given in full),·,-19%[29.8 µM],·
Cc1ccc(C(Nc2ccccn2)c2ccc3cccnc3c2O)cc1 (stereo not given),-48%,10%,?
Cc1ccc(NCc2cccn2-c2nnc(N3CCC(C(=O)NCc4ccc(OC(C)C)cc4)CC3)s2)cc1,-43%,18%,28µM*
Cc1cc(-c2nnc3n2CCCCCCC3)c(C)n1-c1ccccc1,·,1%,·
O=C(Nc1cnccc1Cl)N1CCN(Cc2ccc3c(c2)OC(F)(F)O3)CC1,·,2%,·
Nc1ncnc2c1ncn2[C@@H]1O[C@H](CO)[C@@H](O)[C@H]1O,-13%,50µM*!,-8%
SMILES,HTT-AS promoter,NTMT1 inh,HTT prom inh
C[C@@H]1CC2C3C[C@H](F)C4=CC(=O)C=C[C@]4(C)[C@@]3(F)[C@@H](O)C[C@]2(C)[C@@]1(OC(=O)c1ccco1)C(=O)SCF (stereo not given in full),·,7%,·
COc1ccc2c(c1)c(C1=C(c3c[nH]c4ccccc34)C(=O)NC1=O)cn2CCCN(C)C,-8%,14µM*,-22%
CC(C)(C)OC(=O)N1CCN(c2cnc(NCc3ccc(-c4ccc(C#N)cc4)o3)nc2)CC1,·,2%,·
CC(=O)c1ccc(NC(=O)c2ccc(-c3nc(CSc4ccccc4)c(C)o3)cc2)cc1,-31%,-3%,?
O=c1[nH]nc2c3c(cccc13)NC(CN1Cc3ccccc3C1)=N2,·,22%,·
COc1nnc2ccc(N3CCC(c4ccc(OCCN5CCN(C)C(=O)[C@H]5C)cc4)CC3)nn12,·,7%,·
Cc1nc2cc(-c3cccc(F)c3)nn2c(C)c1CCC(=O)Nc1ccccc1C(N)=O,-71%,?,2.2µM*
C/C=C(\C)C(=O)OC1C[C@@]2(COC(C)=O)O[C@H]2/C=C\[C@@]2(C)O[C@@H]2[C@H]2OC(=O)C(COC(C)=O)=C12 (stereo not given in full),·,-16%[29.8 µM],·
C#CCOc1ccc2c(c1)c(-c1ccc(C(C)C)cc1)nc(=O)n2C(C)C,·,-10%[57.5 µM],·
Cc1cnc(-c2ccccc2C(C)C)nc1NCC1CCN(C2COC2)CC1,·,3%[57.5 µM],·
O=C(O[C@@H]1O[C@H](CO)[C@@H](O)[C@H](O)[C@H]1O)c1c(O)cc(O)cc1/C=C/c1ccccc1,·,14%[29.8 µM],·
CCOC(=N)c1nc2ccc3ncnc(Nc4cc(F)c(F)cc4Cl)c3c2s1,·,-23%,·
CCOc1cccc2sc(N3CCN(C(=O)c4ccco4)CC3)nc12,-5%,16%,-19%
Cc1oc(-c2ccc(C(=O)N(C)Cc3ccccc3)cc2)nc1CN1CCc2ccccc21,-52%,1%,8.9µM*
CC(=O)c1ccc2c(c1)c1cc(C(C)=O)ccc1n2CCNC(C)C,·,-7%,·
CCCc1nnc(-c2cnn(C)c2N)n1CCCn1ccnc1,·,8%,·
O=c1c2ccc(C(F)(F)F)cc2nc2sc(Nc3ccc4c(c3)CCC4)nn12,·,19%,·
CN(C)c1ccc(Nc2c3ccc(NC(=O)CCN4CCCC4)cc3nc3cc(NC(=O)CCN4CCCC4)ccc23)cc1,·,6.3µM*,·
CCC1=C[C@@H]2CN(C1)Cc1c([nH]c3ccccc13)[C@@](C(=O)OC)(c1cc3c(cc1OC)N(C)[C@@H]1[C@@](O)(C(=O)OC)[C@H](OC(C)=O)[C@]4(CC)C=CCN5CC[C@]31[C@@H]54)C2,-32%,17µM*,?
CC1CCCC(O)CCC/C=C/c2cc(OS(=O)(=O)O)cc(O)c2C(=O)O1 (stereo not given),·,13µM*,·
Clc1ccccc1-c1nc(-c2ccncc2)no1,?,?,30%
[Cl][In]([Cl])[Cl],-18%[116 µM],3.2µM*,-13%[116 µM]
CCN1/C(=C/C=C/c2sc3ccccc3[n+]2CC)Sc2ccccc21,-66%[25.1 µM],18µM*,?
Fc1ccc(Nc2c(-c3ccccn3)nc3ccc(Cl)cn23)cc1,-7%,3%,3%
CCCN(CCc1ccsc1)C1CCc2c(O)cccc2C1 (stereo not given),·,-15%[57.5 µM],·
CC(C)(O)c1ccn2c(-c3ccc(F)c(-c4ccc(F)cc4C#N)c3)cnc2c1F,·,-5%[57.5 µM],·
Cc1ccc(S(=O)(=O)Nc2ccccc2C(=O)Nc2nc(-c3ccccc3)c(C)s2)cc1,·,-6%[57.5 µM],·
C=CC(=O)N1CCCN(c2cc(NCCC(=O)O)nc(-c3ccccn3)n2)CC1,·,10%[57.5 µM],·
O=C(Nc1ccc(S(=O)(=O)Nc2nccs2)cc1)c1ccnc(-c2ccccc2)c1,·,-2%,·
